# Data: PubChem BioAssay
# Assay: HepG2 cell viability effects, profiling panel, calcein-AM fluorescence, 48 h, basal (AID 1164)
# Settings: higher = more signal
# Note: test concentration not given here.
row,Compound,z-score
1,O=C(N1CCCCC1)[C@]1(Cc2ccccc2)N=C(c2ccc(OCCCO)cc2)O[C@@H]1c1ccccc1,-2.04
2,CCOC(=O)[C@H]1C/C=C/C[C@H](C(=O)OCC)C(=O)O[C@H]2[C@@H](OC)O[C@H](CO)[C@@H](OC(=O)c3c(OC)cccc3OC)[C@@H]2OC1=O,-4.96
3,C=C(CCCC)/C(=C/C[C@H](OC(=O)c1ccncc1)c1ccccc1OCCO)c1cnc2ccccc2c1,0.0722
4,CCN(CC)c1ccc(N2CC=CC34O[C@@H]5C=CCCOC(=O)C5[C@H]3C(=O)N(CCCCCCO)[C@@H]4C2=O)cc1 (some centres not stated),0.239
5,COC(=O)[C@@]1(Cc2ccc(OC)cc2)[C@H]2c3cc(C(=O)N4CCCC4)n(CCN4CNCC4=O)c3C[C@H]2CN1C(=O)c1ccccc1,-0.137
6,CCC(CC)C(O)C1C=CC2C(=O)NC(=O)C2N1Nc1ccccn1 (configuration not stated),0.0063
7,O=C(CS)NCCCCCCNC(=O)[C@@H]1C[C@@H]2C(=O)NCC(=O)N2[C@@H]1c1cccc(OCCO)c1,0.381

# Assay: MM1S cell viability effects, profiling panel, calcein-AM fluorescence, 48 h, basal (AID 1165);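 note: viability of MM1S multiple myeloma cells under basal unstimulated conditions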
# Settings: higher = more signal
row,Compound,z-score
1,COCC(=C=CC[C@@H](O)c1cccc(OCCO)c1)C[C@@H](O)c1ccccn1,0.265
2,C[C@@]1([C@@H](NC(=O)c2ccc(-c3ccccc3)cc2)c2ccc(Cl)cc2)C[C@H]1C1CCCCC1,-3.43
3,CCc1cccc(NC(=O)O[C@H]2[C@H](OC(=O)Nc3ccccc3-c3ccccc3)[C@@H](OC(=O)Nc3ccccc3-c3ccccc3)[C@@H](OC)O[C@@H]2CO)c1,-3.46
4,C=C[C@H](CO[Si](CC)(CC)CC)N(Cc1ccc(OC(C)=O)c(OC)c1)S(=O)(=O)c1ccc(Br)cc1,-3.23
5,C[C@H]1NC(=O)[C@@]23C(=O)N[C@@H](Cc4ccccc4)C2[C@H](C)[C@@]2(C)O[C@H]2C3/C=C/C/C=C\CNC(=O)[C@@H]2CCCN2C1=O (some centres not stated),-1.6
6,CCS[C@H]1[C@@H](C(=O)O)[C@H](c2ccc(C)cc2)N(S(=O)(=O)c2ccc(C)cc2)[C@@H]1CC,0.412
7,COCCOC(=O)N1C(=O)[C@@]2(c3ccccc31)[C@H](C(=O)N1CCc3cc(OC)c(OC)cc3C1)[C@H]1C(=O)O[C@H](c3ccccc3)[C@H](c3ccccc3)N1[C@@H]2c1ccc(OCCO)cc1,-1.1
8,[N-]=[N+]=Nc1ccccc1[C@H]1OC(c2ccc(OCCCO)cc2)=N[C@@]1(CCS(=O)(=O)c1ccccc1)C(=O)NCC(O)CO (some centres not stated),-0.826
9,[N-]=[N+]=NCc1ccccc1[C@@H]1OC(c2ccc(OCCCO)cc2)=N[C@]1(Cc1ccccc1)C(N)=O,-0.527
10,C=C(CCCC)C(=O)CC[C@@H](OC(=O)c1ccccc1-c1ccccc1C(=O)O)c1ccc(OCCO)cc1,-3.37
11,O=C(CS)NCCCCCCNC(=O)[C@@H]1C[C@@H]2C(=O)N[C@@H](Cc3ccccc3)C(=O)N2[C@@H]1c1cccc(OCCO)c1,-0.204
12,CC(C)C(O)C1C=CC2C(=O)N(c3ccccc3)C(=O)C2N1Nc1ccc([N+](=O)[O-])cc1 (configuration not stated),0.637
13,CC(C)N1C(=O)[C@@]2(Cc3ccccc31)c1ccccc1C(=O)N(Cc1ccccc1Cl)[C@H]2c1ccc(CO)cc1,-1.58
14,C=CCC(OC(C)=O)[C@@H]1[C@@H](N(Cc2cc3ccccc3o2)C(=O)c2cccc3ccccc23)c2cc(OCCCO)ccc2N1C(=O)c1ccc(-c2ccccc2)cc1 (some centres not stated),0.612
15,C=CCC(OC(C)=O)[C@@H]1[C@@H](N(Cc2ccc(-c3ccccc3)cc2)C(=O)Cc2ccc(OC)cc2)c2cc(OCCCO)ccc2N1C(=O)Cc1ccc2ccccc2c1 (some centres not stated),-0.391
16,Cc1ccc(S[C@]2(C(=O)O)CC(=O)N(C(C)C)[C@@H]2c2ccc(CO)cc2I)cc1,-2.36
17,O=C1O[C@@H](c2ccccc2)[C@@H](c2ccccc2)N2[C@@H](c3ccccc3OCCO)[C@]3(C(=O)Nc4ccc(C#CC5=CCCCC5)cc43)[C@@H](C(=O)N3CCCCCCC3)[C@H]12,-3.09
18,O=C1OCCC/C=C\[C@H]2OC34C=CCN(Cc5ccccc5)C(=O)[C@H]3N(CCCO)C(=O)[C@@H]4C12 (some centres not stated),1.58

row,Compound,z-score
1,COC(=O)[C@@]1(Cc2ccc(OC)cc2)[C@H]2c3cc(C(=O)N(C)C)n(Cc4ccc(S(C)(=O)=O)cc4)c3C[C@H]2CN1C(=O)c1ccccc1,0.636
2,CC(C)C[C@@H]1NC(=O)[C@H](C(C)C)NC(=O)[C@@]23C(=O)N[C@@H](Cc4ccccc4)C2[C@H](C)[C@@]2(C)O[C@H]2C3/C=C/CC/C=C/CNC1=O (some centres not stated),-0.359
3,COCCOC(=O)N1C(=O)[C@@]2(c3ccccc31)[C@H](c1ccc(O)cc1)N1[C@H](c3ccccc3)[C@H](c3ccccc3)OC(=O)[C@H]1[C@@H]2C(=O)Nc1nc2ccccc2s1,-1.49
4,CC(C)OC(=O)C=C1C[C@@H](c2ccccn2)O[C@@H](c2ccccn2)O1,0.667
5,COC(=O)[C@@]1(Cc2ccc(F)cc2)[C@H]2c3cc(C(=O)N(C)C)n(Cc4ccc(Cl)c(C(F)(F)F)c4)c3C[C@H]2CN1C(=O)c1ccccc1,-2.26
6,CC(C)(C)OC(=O)CC[C@]1(C(=O)N2CCOCC2)N=C(c2ccc(OCCCO)cc2)O[C@H]1c1ccccc1N=[N+]=[N-],-0.474
7,C=C(C(=O)CC[C@@H](OC(=O)c1cccnc1)c1ccccc1OCCO)C(C)C,-1.81
8,NCCCCCCNC(=O)[C@@H]1C[C@@H]2C(=O)NCC(=O)N2[C@@H]1c1ccc(O)cc1,0.307
9,CCCCCCc1nc(-c2cc(C)c(OC)c(C)c2)cc2c1[Si](C(C)C)(C(C)C)OC2,-1.12
10,C=CCOC(=O)[C@@H]1[C@H]2C(=O)O[C@H](c3ccccc3)[C@H](c3ccccc3)N2[C@H](c2ccc(OCCOC(=O)[C@H]3C[C@H]4C(=O)N5CCC[C@H]5C(=O)N4[C@H]3c3ccc(O)cc3)cc2)[C@@]12C(=O)Nc1ccc(I)cc12,-1.75
11,O=C(N1CCCCC1)[C@]1(Cc2ccccc2)N=C(c2ccc(OCCCO)cc2)O[C@@H]1c1ccccc1,-3.35
12,CCOC(=O)[C@H]1C/C=C/C[C@H](C(=O)OCC)C(=O)O[C@H]2[C@@H](OC)O[C@H](CO)[C@@H](OC(=O)c3c(OC)cccc3OC)[C@@H]2OC1=O,-3.3
13,C=C(CCCC)/C(=C/C[C@H](OC(=O)c1ccncc1)c1ccccc1OCCO)c1cnc2ccccc2c1,-3.3
14,CCN(CC)c1ccc(N2CC=CC34O[C@@H]5C=CCCOC(=O)C5[C@H]3C(=O)N(CCCCCCO)[C@@H]4C2=O)cc1 (some centres not stated),1.97
15,COC(=O)[C@@]1(Cc2ccc(OC)cc2)[C@H]2c3cc(C(=O)N4CCCC4)n(CCN4CNCC4=O)c3C[C@H]2CN1C(=O)c1ccccc1,-0.105
16,CCC(CC)C(O)C1C=CC2C(=O)NC(=O)C2N1Nc1ccccn1 (configuration not stated),0.152
17,O=C(CS)NCCCCCCNC(=O)[C@@H]1C[C@@H]2C(=O)NCC(=O)N2[C@@H]1c1cccc(OCCO)c1,0.38
